# Laboratory results taken from PubChem BioAssay (NCATS).
# Records with an inconclusive call do not appear. Where a call stands in place of a potency, no number is given. Unmarked numbers belong to inactive results. The source made the active and inactive calls. Calls follow the shape of the dose curve; as a rule, active = well fitted curve in the direction sought with a large enough effect; inconclusive = small, poorly fitted or top-dose-only effect, or another doubt; inactive = no such curve, though single readings can be large; an effect the other way counts as inactive or inconclusive.
# Legend:
# [1] = qHTS to identify inhibitors of the type 1 interferon - major histocompatibility complex class I in skeletal muscle: primary screen against the NCATS Mechanism Interrogation Plate v5.0 (MIPE) Libary (AID 1347411); also: nearly all actives have a fitted effect of over 65% in size; also: potency is read from the fitted curve at half-maximal effect
# Method in brief: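 Luminescence from CRISPR HiBit-tagged endogenous HLA-B in human myoblasts reported MHC class I level after 24 h of IFN-beta (4 ng/ml) plus compound. Compounds ran as 11-point 1:3 series, top 46 uM final.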
# [2] = biological target: Calcium and integrin-binding protein 1 (Homo sapiens) (UniProt Q99828); experiment: Primary qHTS for Identification of Calcium Integrin Binding Protein 1 (CIB1) Competitor (AID 1508620);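 also: GST tagged CIB1 binding a fluorescein labelled alphaIIb integrin peptide tracer; top concentration of the series differs between compounds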
# Method in brief: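 Fluorescence polarization competition: CIB1-GST (1 uM final) preincubated with compound 15 min at room temperature, then FITC-labeled alphaIIb peptide (100 nM final) added for another 15 min. Polarization read at Ex 480/Em 540.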
# [3] = Tertiary RLuc qRT-PCR qHTS assay for Zika virus inhibitors (AID 1347169); also: nearly all actives have a fitted effect of over 55% in size; also: potency is read from the fitted curve at half-maximal effect; as to activity change, negative = inhibition: top concentration of the series differs between compounds
# Method in brief: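 Vero, 1,000 cells/well, o/n 37 C; cpd pinned in DMSO; ZIKV-RLuc Cambodian, MOI 1-2, 48-72 h 37 C; live-cell RLuc substrate, lum read at 1-1.5 h.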
# [4] = qHTS to identify inhibitors of the type 1 interferon - major histocompatibility complex class I in skeletal muscle: primary screen against the NCATS Pharmaceutical Collection (AID 1347407);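 also: luminescence of HiBiT knocked into endogenous HLA-B as interferon-induced MHC class I level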
# Method in brief: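 Luminescence from HiBiT-tagged endogenous HLA-B*08:01 served as the read-out of IFN-beta-induced MHC class I in CRISPR-engineered C25cl48 myoblasts. Cells received 4 ng/ml IFN-beta plus compound (high final 46 uM, […]) for 24 h.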
# [5] = biological target: Protein phosphatase 1D (Homo sapiens) (UniProt O15297); experiment: RapidFire Mass Spectrometry qHTS Assay for Modulators of WT P53-Induced Phosphatase 1 (WIP1) (AID 1347424);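 also: amount of dephosphorylated VEPPL-S-QETFS peptide product formed by WIP1; series mostly up to about 63 µM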
# Method in brief: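 Mass-spectrometric measurement of dephosphorylated peptide after a 5 min room-temperature reaction of 10 nM WIP1 with 2 uM phosphopeptide, following 1 h compound preincubation in 30 mM MgCl2 buffer.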
# [6] = biological target: Protein phosphatase 1D (Homo sapiens) (UniProt O15297); experiment: Rhodamine-PBP qHTS Assay for Modulators of WT P53-Induced Phosphatase 1 (WIP1) (AID 1347425)
# Method in brief: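 WIP1 (5 nM final) was preincubated with compound for 1 hour at room temperature. It then dephosphorylated 10 uM VEPPL-pS-QETFS peptide in Tris-HCl pH 7.5 with 30 mM MgCl2. Released Pi was detected by 10 uM Rh-PBP fluorescence (ex 525/em 598 nm) read at 1-min intervals for 11 min, as delta f1 - f0.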
# [7] = Primary qHTS for inhibitors of La Crosse Virus (LACV) - induced cell death in SH-SY5Y cells (AID 1508616);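 also: top concentration of the series differs between compounds; higher means more rescue of cells from virus-induced death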
# Method in brief: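 Rescue of virus-induced death was read as ATPLite luminescence after 6 days at 37C, scaled between DMSO wells with LACV and without virus. Cells were SH-SY5Y, 6000/well, infected at 0.01 MOI after compound addition.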
# [8] = Vero cells viability qHTS for Zika virus inhibitors (AID 1347167)
# Method in brief: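 To flag cytotoxic protease inhibitors, viability is measured by ATP-dependent luminescence (CellTiter Glo) after cells attached overnight receive compound for 24 to 48 hours in DMEM with 4% FBS.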
# Calcium and integrin-binding protein 1 (Homo sapiens), sequence (Q99828 whole entry, looked up): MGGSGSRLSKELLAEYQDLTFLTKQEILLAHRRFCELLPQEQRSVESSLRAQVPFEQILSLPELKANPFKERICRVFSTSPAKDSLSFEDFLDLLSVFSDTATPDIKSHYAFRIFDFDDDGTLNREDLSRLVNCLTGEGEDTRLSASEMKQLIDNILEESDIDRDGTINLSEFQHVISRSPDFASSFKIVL
# Protein phosphatase 1D (Homo sapiens), sequence (O15297 whole entry, looked up): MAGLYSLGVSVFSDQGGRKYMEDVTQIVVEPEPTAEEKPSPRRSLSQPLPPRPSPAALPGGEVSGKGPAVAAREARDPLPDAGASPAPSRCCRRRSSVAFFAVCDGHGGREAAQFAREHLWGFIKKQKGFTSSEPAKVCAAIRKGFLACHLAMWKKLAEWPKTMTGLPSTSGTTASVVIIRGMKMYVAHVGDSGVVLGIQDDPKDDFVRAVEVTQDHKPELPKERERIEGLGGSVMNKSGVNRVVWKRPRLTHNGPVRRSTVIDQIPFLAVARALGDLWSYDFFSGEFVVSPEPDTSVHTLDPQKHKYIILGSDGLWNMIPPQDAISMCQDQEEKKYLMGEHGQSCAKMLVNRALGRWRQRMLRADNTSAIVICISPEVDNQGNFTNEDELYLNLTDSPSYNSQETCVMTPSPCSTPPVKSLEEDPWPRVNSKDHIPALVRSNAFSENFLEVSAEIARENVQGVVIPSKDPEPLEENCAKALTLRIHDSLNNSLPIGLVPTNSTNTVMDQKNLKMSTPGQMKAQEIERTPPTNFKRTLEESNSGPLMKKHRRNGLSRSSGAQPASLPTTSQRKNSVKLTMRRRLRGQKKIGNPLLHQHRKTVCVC
compound,measurement,setting,value
CN[C@@H]1[C@@H](O)[C@@H](O[C@@H]2[C@@H](O)[C@H](O[C@H]3O[C@H](CN)[C@@H](O)[C@H](O)[C@H]3O)[C@@H](N)C[C@H]2NC(=O)C(O)CN)OC[C@]1(C)O (some centres not stated),Potency,[1],inactive
CO[C@H]1C[C@@H]2CC[C@@H](C)[C@@](O)(O2)C(=O)C(=O)N2CCCC[C@H]2C(=O)O[C@H]([C@H](C)C[C@@H]2CC[C@@H](OC(=O)C(C)(CO)CO)[C@H](OC)C2)CC(=O)[C@H](C)/C=C(\C)[C@@H](O)[C@@H](OC)C(=O)[C@H](C)C[C@H](C)/C=C/C=C/C=C/1C,Potency,[2],inactive
CC(=O)NCCCS(=O)(=O)O,Potency,[1],inactive
CC[C@H](CC[C@@H](C)[C@H]1CC[C@H]2[C@@H]3CC=C4C[C@@H](O)CC[C@]4(C)[C@H]3CC[C@]12C)C(C)C,Potency,[1],inactive
CC(C)(C)CC(C)(C)c1cc(Cc2cc(C(C)(C)CC(C)(C)C)cc(-n3nc4ccccc4n3)c2O)c(O)c(-n2nc3ccccc3n2)c1,"activity change, negative = inhibition",[3],-2.91% [at 1.74 µM]
O=C(OCc1ccccc1)c1ccc(O)cc1,outcome,[4],inactive
same,outcome,[5],inactive
same,outcome,[6],inactive
same,outcome,[7],inactive
same,Potency,[2],inactive
C=C1[C@H](CO)[C@@H](O)C[C@@H]1n1cnc2c(=O)[nH]c(N)nc21,Potency,[1],inactive
same,Potency,[2],inactive
C=CC[N+]1([C@H]2C[C@H]3[C@@H]4CC[C@H]5C[C@H](O)[C@@H](N6CCOCC6)C[C@]5(C)[C@H]4CC[C@]3(C)[C@H]2OC(C)=O)CCCC1,Potency,[1],inactive
C[C@H]1O[C@@H](O[C@H]2[C@@H](O)C[C@H](O[C@H]3[C@@H](O)C[C@H](O[C@H]4CC[C@@]5(C)[C@H](CC[C@@H]6[C@@H]5C[C@@H](O)[C@]5(C)[C@@H](C7=CC(=O)OC7)CC[C@]65O)C4)O[C@@H]3C)O[C@@H]2C)C[C@H](O)[C@@H]1O,outcome,[8],inactive
same,Potency,[3],380 nM (active)
same,Potency,[1],37 nM (active)
same,Potency,[2],inactive
